Laboratory results reported in PubChem BioAssay AID1159580 (chemical genetic matrix, 2015).
“And” between values parts separate entries of the source, which are not always exact repeats. Equal entries are not always repeated. Screen size: about 5,500 compounds; about 2,000 (36%) were called active. Another 18% or so got no clear call; they are omitted. No stated cut-off is given here; in the data, active means normalized growth mostly below about 0.91 (no sharp cut-off); inconclusive means no clear call, values can overlap the other calls; inactive means mostly above about 0.92. This is one part of the list.

Test: chemical genetic growth profiling, strain panel (AID 1159580);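 further: tested at 20 µM; growth read once vehicle control cultures reached saturation at 30 °C; 1 = growth at the plate median or of vehicle wells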
Details: growth OD
[1] = S. cerevisiae deletion strains, locus YHR030C, strain SLT2, stronger effect = lower value
[2] = S. cerevisiae deletion strains, locus YHR079C, strain IRE1, stronger effect = lower value
[3] = S. cerevisiae deletion strains, locus YJL095W, strain BCK1, stronger effect = lower value
[4] = S. cerevisiae deletion strains, locus YJR066W, strain TOR1, stronger effect = lower value
[5] = S. cerevisiae deletion strains, locus YLR113W, strain HOG1, stronger effect = lower value
[6] = S. cerevisiae deletion strains, locus YNL183C, strain NPR1, stronger effect = lower value
[7] = S. cerevisiae deletion strains, locus YOR231W, strain MKK1, stronger effect = lower value
[8] = S. cerevisiae deletion strains, locus YPL256C, strain CLN2, stronger effect = lower value

Measured: normalized growth

Cc1c(NC(C)C)c(=O)n(-c2ccccc2)n1C
inactive: S. cerevisiae deletion strains, locus YAL013W, strain DEP1, stronger effect = lower value 1 | S. cerevisiae deletion strains, locus YBR021W, strain FUR4, stronger effect = lower value 0.994 | S. cerevisiae deletion strains, locus YBR229C, strain ROT2, stronger effect = lower value 0.989 | S. cerevisiae deletion strains, locus YCL029C, strain bik1, stronger effect = lower value 0.983 | S. cerevisiae deletion strains, locus YDL035C, strain GPR1, stronger effect = lower value 1.02 | S. cerevisiae deletion strains, locus YDL074C, strain BRE1, stronger effect = lower value 0.987 | S. cerevisiae deletion strains, locus YDL101C, strain DUN1, stronger effect = lower value 0.985 | S. cerevisiae deletion strains, locus YDL134C, strain PPH21, stronger effect = lower value 0.996 | S. cerevisiae deletion strains, locus YDL185W, strain tfp1, stronger effect = lower value 0.984 | S. cerevisiae deletion strains, locus YDL192W, strain arf1, stronger effect = lower value 0.995 | S. cerevisiae deletion strains, locus YDR101C, strain arx1, stronger effect = lower value 0.984 | S. cerevisiae deletion strains, locus YDR150W, strain NUM1, stronger effect = lower value 1 | S. cerevisiae deletion strains, locus YDR162C, strain NBP2, stronger effect = lower value 1.01 | S. cerevisiae deletion strains, locus YDR318W, strain mcm21, stronger effect = lower value 0.98 | S. cerevisiae deletion strains, locus YDR388W, stronger effect = lower value 0.974 | S. cerevisiae deletion strains, locus YDR502C, strain sam2, stronger effect = lower value 1 | S. cerevisiae deletion strains, locus YEL061C, strain CIN8, stronger effect = lower value 1 | S. cerevisiae deletion strains, locus YER110C, stronger effect = lower value 0.984 | S. cerevisiae deletion strains, locus YER155C, strain BEM2, stronger effect = lower value 0.99 | S. cerevisiae deletion strains, locus YER167W, strain BCK2, stronger effect = lower value 1 | S. cerevisiae deletion strains, locus YGL078C, strain dbp3, stronger effect = lower value 0.995 | S. cerevisiae deletion strains, locus YGL086W, strain mad1, stronger effect = lower value 1 | S. cerevisiae deletion strains, locus YGL248W, strain PDE1, stronger effect = lower value 1 | S. cerevisiae deletion strains, locus YGR078C, strain PAC10, stronger effect = lower value 0.987 | S. cerevisiae deletion strains, locus YGR135W, strain pre9, stronger effect = lower value 0.983 | S. cerevisiae deletion strains, locus YGR229C, strain SMI1, stronger effect = lower value 0.998 | S. cerevisiae deletion strains, locus YGR252W, strain gcn5, stronger effect = lower value 1.09 | [1] 0.998 and 1.03 | S. cerevisiae deletion strains, locus YHR079C, strain IRE1 (second series), stronger effect = lower value 0.98 | [2] 1.03 | S. cerevisiae deletion strains, locus YHR094C, strain hxt1, stronger effect = lower value 0.98 | S. cerevisiae deletion strains, locus YHR129C, strain ARP1, stronger effect = lower value 0.991 | S. cerevisiae deletion strains, locus YHR200W, strain rpn10, stronger effect = lower value 0.981 | S. cerevisiae deletion strains, locus YIL066C, strain RNR3, stronger effect = lower value 0.998 | S. cerevisiae deletion strains, locus YIL073C, strain SPO22, stronger effect = lower value 1 | S. cerevisiae deletion strains, locus YIL125W, strain kgd1, stronger effect = lower value 0.99 | S. cerevisiae deletion strains, locus YIR030C, strain dcg1, stronger effect = lower value 0.986 | [3] 0.99 and 1.03 | S. cerevisiae deletion strains, locus YJL134W, strain LCB3, stronger effect = lower value 0.998 | S. cerevisiae deletion strains, locus YJL168C, strain set2, stronger effect = lower value 0.98 | S. cerevisiae deletion strains, locus YJL187C, strain SWE1 (second series), stronger effect = lower value 0.984 | S. cerevisiae deletion strains, locus YJR043C, strain POL32, stronger effect = lower value 1 | [4] 0.962 | S. cerevisiae deletion strains, locus YJR075W, strain HOC1, stronger effect = lower value 0.994 | S. cerevisiae deletion strains, locus YKL009W, strain mrt4, stronger effect = lower value 0.999 | S. cerevisiae deletion strains, locus YKL068W, stronger effect = lower value 0.989 | S. cerevisiae deletion strains, locus YKL085W, strain MDH1 (second series), stronger effect = lower value 1 | S. cerevisiae deletion strains, locus YKL085W, strain MDH1, stronger effect = lower value 1 | S. cerevisiae deletion strains, locus YKL190W, strain CNB1, stronger effect = lower value 1 | S. cerevisiae deletion strains, locus YKR001C, strain vps1, stronger effect = lower value 0.992 | S. cerevisiae deletion strains, locus YLR039C, strain RIC1, stronger effect = lower value 1.05 | S. cerevisiae deletion strains, locus YLR058C, strain SHM2, stronger effect = lower value 0.988 | S. cerevisiae deletion strains, locus YLR102C, strain apc9, stronger effect = lower value 0.98 | [5] 1.05 | S. cerevisiae deletion strains, locus YLR262C, strain YPT6, stronger effect = lower value 1.01 | S. cerevisiae deletion strains, locus YLR268W, strain sec22, stronger effect = lower value 0.925 | S. cerevisiae deletion strains, locus YLR330W, strain CHS5, stronger effect = lower value 1.01 | S. cerevisiae deletion strains, locus YLR342W, strain FKS1 (second series), stronger effect = lower value 1.04 | S. cerevisiae deletion strains, locus YLR371W, strain rom2, stronger effect = lower value 0.974 | S. cerevisiae deletion strains, locus YLR418C, strain cdc73, stronger effect = lower value 0.957 | S. cerevisiae deletion strains, locus YML016C, strain PPZ1, stronger effect = lower value 0.988 | S. cerevisiae deletion strains, locus YML032C, strain rad52, stronger effect = lower value 0.964 | S. cerevisiae deletion strains, locus YML124C, strain tub3, stronger effect = lower value 0.985 | S. cerevisiae deletion strains, locus YMR078C, strain ctf18, stronger effect = lower value 0.989 | S. cerevisiae deletion strains, locus YMR223W, strain ubp8, stronger effect = lower value 1.01 | S. cerevisiae deletion strains, locus YMR263W, strain SAP30, stronger effect = lower value 1 | S. cerevisiae deletion strains, locus YMR307W, strain GAS1, stronger effect = lower value 0.978 | S. cerevisiae deletion strains, locus YNL067W, strain RPL9B, stronger effect = lower value 0.986 | S. cerevisiae deletion strains, locus YNL128W, strain TEP1, stronger effect = lower value 1 | S. cerevisiae deletion strains, locus YNL153C, strain GIM3, stronger effect = lower value 0.986 | [6] 0.974 | S. cerevisiae deletion strains, locus YNL233W, strain BNI4, stronger effect = lower value 0.986 | S. cerevisiae deletion strains, locus YNL250W, strain rad50, stronger effect = lower value 0.977 | S. cerevisiae deletion strains, locus YNL271C, strain bni1, stronger effect = lower value 0.986 | S. cerevisiae deletion strains, locus YNL298W, strain CLA4, stronger effect = lower value 0.971 | S. cerevisiae deletion strains, locus YNL307C, strain MCK1, stronger effect = lower value 0.982 | S. cerevisiae deletion strains, locus YNL322C, strain KRE1, stronger effect = lower value 0.993 | S. cerevisiae deletion strains, locus YNR052C, strain pop2, stronger effect = lower value 0.991 | S. cerevisiae deletion strains, locus YOL006C, strain TOP1, stronger effect = lower value 0.927 | S. cerevisiae deletion strains, locus YOL012C, strain htz1 1.17 | S. cerevisiae deletion strains, locus YOL147C, strain pex11, stronger effect = lower value 0.991 | S. cerevisiae deletion strains, locus YOR061W, strain CKA2, stronger effect = lower value 0.997 | S. cerevisiae deletion strains, locus YOR069W, strain VPS5, stronger effect = lower value 0.988 | S. cerevisiae deletion strains, locus YOR136W, strain idh2, stronger effect = lower value 0.971 | S. cerevisiae deletion strains, locus YOR144C, strain elg1, stronger effect = lower value 0.97 | S. cerevisiae deletion strains, locus YOR184W, strain ser1, stronger effect = lower value 0.985 | [7] 1.04 | S. cerevisiae deletion strains, locus YOR316C, strain cot1, stronger effect = lower value 0.982 | S. cerevisiae deletion strains, locus YPL055C, strain LGE1, stronger effect = lower value 1.01 | S. cerevisiae deletion strains, locus YPL241C, strain CIN2, stronger effect = lower value 1 | [8] 1.09 | S. cerevisiae deletion strains, locus YPR119W, strain clb2, stronger effect = lower value 0.982 | S. cerevisiae deletion strains, locus YPR141C, strain kar3, stronger effect = lower value 0.975 | S. cerevisiae deletion strains, locus YPR163C, strain tif3, stronger effect = lower value 0.982 | S. cerevisiae deletion strains, locus YPR167C, strain met16, stronger effect = lower value 0.971 | S. cerevisiae deletion strains, strain wtn01, stronger effect = lower value 0.971 | S. cerevisiae strains, strain wild type, stronger effect = lower value 0.995

NC(N)=NC(N)=NCCc1ccccc1
inactive: [1] 0.956 | [2] 0.96 | [3] 0.961 | [4] 0.953 | [5] 0.965 | [6] 0.916 | [7] 0.975 | [8] 0.934
